Source: PubChem BioAssay (National Center for Advancing Translational Sciences (NCATS))
A selection: hits, their analogues and other compounds. The true share with any hit is near 6.1%.
Gal4-VP16 FLuc: inhibits Gal4-VP16 luciferase reporter, ROR gamma counter-screen; Potency, µM (series often up to 53.6 µM), inactives show top-dose activity, negative = inhibition, usual class: inhibitors; 310,000 tested, 3.5% active; Drosophila S2 Gal4-VP16 UAS-luciferase, luminescence, 20 h;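 further: Gal4-VP16 expression switched on by copper sulfate through the metallothionein promoter; on the % scale 0 is the no-effect control and ±100 the full control effect; nearly all actives have a fitted effect of over 50% in size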
ATXN2 expr inh: inhibitors of ATXN2 expression | HEK-293 ATXN2-luciferase reporter, luminescence, 24 h | Potency, µM (highest dose often 57 µM), without a hit: at the top dose activity change, negative = inhibition, usual class: inhibitors | 360,000 tested, 0.72% active | AID 1745845; further: on the % scale 0 is the no-effect control and ±100 the full control effect; nearly all actives have a fitted effect of over 55% in size
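ATXN2-luciferase reporter cells (luciferase flanked by upstream and downstream ATXN2 gene portions) were treated 24 h at 37 °C with compounds at up to 57 uM. SteadyGlo luminescence gave expression; GF-AFC fluorescence gave viability.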
TGFb SMAD3 inh: inhibitors of TGF-b signaling | Potency, µM (doses to about 46.1 µM), inactives show at the top dose activity, negative = inhibition, hits mostly inhibitors | HepG2 CAGA-GFP TGF-b/SMAD3 reporter, GFP fluorescence, 18 h; TGF-beta stimulated, 500 pg/mL final | 410,000 tested, 1.2% active; further: on the % scale 0 is the no-effect control and ±100 the full control effect; nearly all actives have a fitted effect of over 65% in size
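Smad-responsive CAGA-GFP expression was quantified in HEPG2 cells exposed to compounds and 500 pg/mL final TGF-beta for 18 h at 37 degrees C; unstimulated wells defined full inhibition.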
ATXN viability: viability counter-screen for ATXN expression inhibitors; Potency, µM (top dose mostly 56.7 µM), most hits filed as cytotoxic; 400,000 tested, 0.49% active; AID 651635; S2 cells (HEK-293 line with an ATXN2-luciferase reporter) viability, CellTiter-Fluor protease fluorescence, 24 h; further: nearly all actives have a fitted effect of over 40% in size
RORg inh: inhibitors of mouse ROR gamma transcriptional activity; P51450; Drosophila S2 Gal4-RORgamma UAS-luciferase reporter, 20 h; Potency, µM (doses to about 53.6 µM), inactives show top-dose activity change, negative = inhibition, usual class: inhibitors; 310,000 tested, 5.4% active; AID 2551; further: on the % scale 0 is the no-effect control and ±100 the full control effect; nearly all actives have a fitted effect of over 60% in size
Target sequence (P51450 whole entry, looked up, the tested form may be a part): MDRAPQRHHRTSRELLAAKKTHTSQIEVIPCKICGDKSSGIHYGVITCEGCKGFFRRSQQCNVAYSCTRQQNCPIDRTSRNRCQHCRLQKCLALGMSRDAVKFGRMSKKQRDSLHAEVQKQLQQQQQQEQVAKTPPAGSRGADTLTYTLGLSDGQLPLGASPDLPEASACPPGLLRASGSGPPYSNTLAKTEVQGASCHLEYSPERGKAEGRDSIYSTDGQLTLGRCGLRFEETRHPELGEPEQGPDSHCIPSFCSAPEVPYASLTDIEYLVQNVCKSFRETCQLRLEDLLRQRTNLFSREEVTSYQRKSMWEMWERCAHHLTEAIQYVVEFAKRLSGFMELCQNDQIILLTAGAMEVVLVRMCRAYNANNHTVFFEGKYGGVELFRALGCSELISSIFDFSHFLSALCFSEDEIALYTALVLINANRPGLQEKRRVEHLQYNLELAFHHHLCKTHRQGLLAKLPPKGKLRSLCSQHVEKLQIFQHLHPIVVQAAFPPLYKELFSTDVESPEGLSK
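Drosophila S2 cells stably expressing Gal4-DBD/mouse RORγ fusion under metallothionein promoter plus UAS-luciferase; compound 1 h, then 700 uM CuSO4 induction for 20 h at ambient temperature; inhibition read as reduced luminescence.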
HepG2 tox-1: kills HepG2 cells in TGF-b inhibitor counter-screen; HepG2 CAGA-GFP viability, ATP luminescence, 18 h; Potency, µM (highest dose often 46.1 µM), inactives show top-dose activity change, negative = cytotoxicity, actives largely listed as cytotoxic; 410,000 tested, 0.76% active
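HepG2 CAGA-GFP cells (1000/well, DMEM with 1% FBS) received compound, then TGF-beta at 500 pg/mL final, and were incubated 18 hours at 37 degrees C. Viability was read by CellTiter-Glo luminescence. Media-only wells were set as complete cell-killing and DMSO as no toxicity.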
TGFb confirm: TGF-b pathway inhibition, cherry-pick retest; shares compounds with TGFb SMAD3 inh; HepG2 CAGA-GFP TGF-b reporter, GFP fluorescence, 18 h; cells stimulated with TGF-beta, 500 pg/mL; Potency, µM (top dose mostly 46.1 µM), for inactives: top-dose activity, negative = inhibition, hits mostly inhibitors; 1,600 tested, 63% active; AID 720534; further: on the % scale 0 is the no-effect control and ±100 the full control effect; nearly all actives have a fitted effect of over 65% in size
HepG2 tox-2: toxic to HepG2 cells in TGF-b counterscreen; shares compounds with TGFb SMAD3 inh; Potency, µM (titrated, usually from 46.1 µM), for the others: top-dose activity, negative = cytotoxicity, usual class: inhibitors; HepG2 CAGA-GFP viability, ATP luminescence, 18 h; cells stimulated with TGF-beta, 500 pg/mL; 1,600 tested, 27% active; further: on the % scale 0 is the no-effect control and ±100 the full control effect; nearly all actives have a fitted effect of over 70% in size
CCL64 TGFb inh: blocks TGF-b signaling in CCL64 reporter cells; CCL64 CAGA-GFP reporter, TGF-b stimulated, GFP fluorescence, 18 h; AID 720536; 1,600 tested, 41% active; Potency, µM (highest dose often 46.1 µM), for inactives: at the top dose activity, negative = inhibition, usual class: inhibitors; shares compounds with TGFb SMAD3 inh; further: nearly all actives have a fitted effect of over 65% in size
COP TGFb inh: TGF-b inhibition validated with COP promoter | 1,600 tested, 3% active | shares compounds with TGFb SMAD3 inh | HepG2 COP-GFP TGF-b reporter, GFP fluorescence, 18 h; cells stimulated by added recombinant TGF-beta | AID 720537 | Potency, µM (series often up to 46.1 µM), inactives show at the top dose activity, negative = inhibition, actives largely listed as inhibitors; further: nearly all actives have a fitted effect of over 70% in size
The depositor's hits bear a star; i = inactive; ? = inconclusive; / = no result shown; ! = not confirmed by another sample; [ ] = remark or other dose. The call rests on the fitted dose curve; in most records, active means well fitted curve in the direction sought with a large enough effect; inconclusive means small, poorly fitted or top-dose-only effect, or another doubt; inactive means no such curve, though single readings can be large; an effect the other way counts as inactive or inconclusive. Potency means the concentration at half of the fitted maximal effect.

SMILES	Gal4-VP16 FLuc	ATXN2 expr inh	TGFb SMAD3 inh	ATXN viability	RORg inh	HepG2 tox-1	others
CCCCCCCCn1sccc1=O	0.63µM*	25µM*	5.6µM*	/	0.45µM*	-97%
NC(=O)c1c(Br)n(C2OC(CO)C(O)C2O)c2ncnc(N)c12 (centres undefined)	/	21µM*	1.4µM*	?	/	-18%	TGFb confirm=2.1µM*;HepG2 tox-2=?;CCL64 TGFb inh=?;COP TGFb inh=20%
CCOC(=O)c1cccc(NC(=O)c2cnc(N3CCCCC3)c3ccccc23)c1	/	/	?	/	/	-21%
CC[C@@]1(O)C(=O)OCc2c1cc1n(c2=O)Cc2cc3c(N)cccc3nc2-1	0.35µM*	-10%	0.56µM*	?	0.02µM*	-5%	TGFb confirm=1.2µM*;HepG2 tox-2=0.41µM*;CCL64 TGFb inh=-17%;COP TGFb inh=-1%
CCc1ccccc1Nc1nn2c(=O)c3ccc(C(=O)Nc4cc(C)cc(C)c4)cc3nc2s1	/	?	-21%	?	/	-26%
CN(C)C(=O)Oc1c(Cl)cc(Cl)c2cccnc12	10%	5%	1%	i	15%	4%
O=C(O)CSCC(=O)N(Cc1ccccc1)c1nc(-c2ccccc2)c(-c2ccccc2)s1	-6%	-10%	?	i	10%	-10%
CC(Cl)(Cl)Cl	1%	/	/	/	0%	/
CCOc1ccc(S(=O)(=O)Nc2cccc(C(=O)N3CCN(c4ccccn4)CC3)c2)cc1	/	/	-12%	?	/	0%
Cl/C=C\Cl	-1%	/	/	/	-1%	/
Nn1cnnc1	5%	/	/	/	-6%	/
Cc1cc2ccccc2n1-c1ccc(C(=O)N2CCC(C(=O)NCc3ccc(Cl)cc3)CC2)s1	/	/	?	/	/	-27%
COc1cc2cc(C(=O)N3CC(COS(C)(=O)=O)c4ccc(O)cc43)[nH]c2c(OC)c1OC (centres undefined)	/	0.3µM*	0.089µM*	0.34µM*	/	-92%	TGFb confirm=0.0058µM*;HepG2 tox-2=0.033µM*;CCL64 TGFb inh=0.0058µM*;COP TGFb inh=42%
CCOC(=O)c1c(N)n(CCCOC(=O)c2ccco2)c2nc3ccccc3nc12	0%	?	2.8µM*	i	-4%	3.5µM*	TGFb confirm=4.1µM*;HepG2 tox-2=5.2µM*;CCL64 TGFb inh=23µM*;COP TGFb inh=5.8µM*
CC1OC(OC2C(O)CC(OC3C(O)CC(OC4CCC5(C)C(CCC6C5CCC5(C)C(C7=CC(=O)OC7)CCC65O)C4)OC3C)OC2C)CC(O)C1O (centres undefined)	-7%	/	/	/	1.1µM*	/
O=[N+]([O-])c1ccc(N(CCO)CCO)c2c1no[n+]2[O-]	/	/	7.1µM*	/	/	-115%	TGFb confirm=10µM*;HepG2 tox-2=13µM*;CCL64 TGFb inh=12µM*;COP TGFb inh=?
CCC(=O)O[C@@H]1C=C2CCC3C(CCC4(C)C3CC[C@@H]4OC(=O)CC)C2CC1 (some centres undefined)	/	0%	/	i	/	/
CCCCCOC(=O)c1ccccc1C(=O)OCCCCC	-5%	/	/	/	20%	/
CN1CCC(O)(c2ccc(F)cc2)C(C(=O)c2ccc(F)cc2)C1 (centres undefined)	3%	-12%	/	i	-23%	/
O=C(N/N=C\C1C(=O)NC(=S)N(c2ccccc2)C1=O)c1ccc(O)cc1 (centres undefined)	2.5µM*	-7%	-2%	i	1.4µM*	0%
COc1ccc(N2C(=O)/C(=C/c3ccc(C)o3)C(=O)NC2=S)cc1	-4%	4%	1%	i	-14%	4%
Cc1ccc(-c2cc(-c3ccc(C)cc3)[n+](-c3ccc(C(=O)O)cc3)c(-c3ccc(C)cc3)c2)cc1	/	0%	9%	i	/	-13%
CC1(C)[C@H](C(=O)O[C@H](C#N)c2cccc(Oc3ccccc3)c2)[C@@H]1C=C(Br)Br	5%	/	/	/	9%	/
CN1CCN(c2ccc([N+](=O)[O-])c3no[n+]([O-])c23)CC1	5.6µM*	2.4µM*!	3.2µM*	/	1.3µM*	8.9µM*	TGFb confirm=4.1µM*;HepG2 tox-2=5.2µM*;CCL64 TGFb inh=3.3µM*;COP TGFb inh=?
NC1=C(Br)C(=O)c2ccccc2C1=O	?	?	5.6µM*	?	?	5.6µM*	TGFb confirm=5.2µM*;HepG2 tox-2=8.2µM*;CCL64 TGFb inh=9.2µM*;COP TGFb inh=?
SMILES	Gal4-VP16 FLuc	ATXN2 expr inh	TGFb SMAD3 inh	ATXN viability	RORg inh	HepG2 tox-1	others
O=C(N/N=C/c1c(O)n(Cc2ccccc2)c(=O)[nH]c1=O)c1ccncc1	-19%	-22%	3%	/	-39%	-15%
Cc1ccc(N2C(=O)NC(=O)/C(=C\C=C\c3ccco3)C2=O)cc1C	7.1µM*	7.9µM*	13µM*	14µM*	13µM*	-5%	TGFb confirm=2.6µM*;HepG2 tox-2=2.9µM*;CCL64 TGFb inh=4.6µM*;COP TGFb inh=?
COc1cccc(NC(=O)C2CCN(c3nnc(C)c4c(C)n(-c5ccccc5)nc34)CC2)c1	/	?	?	?	/	-38%
N#Cc1cn(C2OC(CO)C(O)C2O)c2ncnc(N)c12 (centres undefined)	/	?	0.1µM*	?	/	-36%	TGFb confirm=0.23µM*;HepG2 tox-2=0.15µM*;CCL64 TGFb inh=0.1µM*;COP TGFb inh=12%
C[C@]12CCC3[C@@H](CC[C@@H]4C[C@H](O)CC[C@]34C)[C@@H]1CCC2=O (some centres undefined)	/	5%	-7%	i	/	-14%
CC(=O)Oc1ccc(Cl)c2cccnc12	0.71µM*	/	/	/	0.56µM*	/
CC(=O)C(O)C(c1ccccc1)c1c(O)c2ccccc2oc1=O (centres undefined)	-2%	/	/	/	2%	/
Cc1ccc2c(Cl)cc(Cl)c(O)c2n1	0.89µM*!	7.1µM*!	13µM*	?	0.56µM*!	-30%
C[C@]12CC[C@H]3C(CCC4(O)CC(O)CC[C@]34C=O)C1=CC[C@H]2c1ccc(=O)oc1 (some centres undefined)	-1%	/	?	?	-10%	7.1µM*
